Our source for the outcome values is PubChem BioAssay AID651906 (Vanderbilt Specialized Chemistry Center, 2012).

The structures appear in SMILES notation. Calls of active or inactive are those of the source. No rule for the calls is given here.

The target in the test is Protein deacetylase HDAC6 (Homo sapiens) (UniProt Q9UBN7). As to the kind of experiment: inhibitors of recombinant human HDAC6 – biochemical, selectivity assay for E-cadherin restoration project, profiling panel (AID 651906).
Protein deacetylase HDAC6 (Homo sapiens), sequence (Q9UBN7 whole entry, looked up): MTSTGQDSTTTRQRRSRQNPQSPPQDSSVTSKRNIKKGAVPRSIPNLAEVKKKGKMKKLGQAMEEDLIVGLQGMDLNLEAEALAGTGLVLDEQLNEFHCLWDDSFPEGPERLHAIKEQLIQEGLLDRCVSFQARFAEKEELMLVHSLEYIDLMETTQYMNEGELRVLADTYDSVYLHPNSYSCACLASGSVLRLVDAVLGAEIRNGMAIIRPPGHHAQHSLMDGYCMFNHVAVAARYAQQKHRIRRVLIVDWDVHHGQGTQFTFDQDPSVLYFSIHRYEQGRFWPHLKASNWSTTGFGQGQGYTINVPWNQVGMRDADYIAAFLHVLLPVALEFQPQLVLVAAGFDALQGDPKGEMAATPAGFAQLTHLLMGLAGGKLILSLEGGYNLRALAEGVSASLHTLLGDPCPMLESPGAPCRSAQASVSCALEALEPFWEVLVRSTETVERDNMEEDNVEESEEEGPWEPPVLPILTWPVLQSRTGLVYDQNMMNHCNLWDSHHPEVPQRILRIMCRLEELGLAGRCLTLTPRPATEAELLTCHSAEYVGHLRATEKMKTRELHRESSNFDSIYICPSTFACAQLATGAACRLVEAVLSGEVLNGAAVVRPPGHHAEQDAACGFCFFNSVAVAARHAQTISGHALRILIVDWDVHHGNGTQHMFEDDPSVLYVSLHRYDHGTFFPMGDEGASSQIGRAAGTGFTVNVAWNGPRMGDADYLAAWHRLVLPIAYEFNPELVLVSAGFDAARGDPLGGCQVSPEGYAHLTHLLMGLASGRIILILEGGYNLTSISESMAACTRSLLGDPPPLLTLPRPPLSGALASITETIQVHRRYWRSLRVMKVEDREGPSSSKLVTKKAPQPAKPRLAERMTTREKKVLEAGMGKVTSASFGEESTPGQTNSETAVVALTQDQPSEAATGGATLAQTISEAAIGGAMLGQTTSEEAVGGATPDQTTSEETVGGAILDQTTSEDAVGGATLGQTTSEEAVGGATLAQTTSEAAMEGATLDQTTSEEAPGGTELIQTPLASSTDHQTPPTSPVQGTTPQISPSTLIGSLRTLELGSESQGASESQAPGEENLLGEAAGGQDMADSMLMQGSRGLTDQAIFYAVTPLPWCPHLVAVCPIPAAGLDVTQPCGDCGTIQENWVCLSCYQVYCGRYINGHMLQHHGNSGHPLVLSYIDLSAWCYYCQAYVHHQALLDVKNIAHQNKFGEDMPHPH

With `O=C(NCCCNC(=O)c1ccc[nH]c1=O)c1cc(-c2ccccc2)on1`, the result was inactive.
